Laboratory results from PubChem BioAssay (NCI).
About 83,000 compounds went through this panel and 20% of them were active in at least one assay; those are over-represented in the sample as a whole.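 Single-dose data. Exposure time 48 hours. Values below 10 considered active.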 Active and inactive are the calls of the source.

What was measured:
Assay in all cases: NCI-60 one-dose screen, 48 h (100 = growth as untreated, 0 = no growth, -100 = all killed)
Conditions in all cases: 10 µM unless noted
[1] = system: NCI-H23 lung
[2] = system: NCI-H226 lung
[3] = system: NCI-H322M lung
[4] = system: HOP-62 NSCLC
[5] = system: NCI-H460 lung
[6] = system: HOP-92 NSCLC
[7] = system: NCI-H522 lung
[8] = system: A549/ATCC NSCLC
[9] = system: 786-0 renal
[10] = system: COLO 205 colon
[11] = system: DU-145 prostate
[12] = system: K-562 leukemia
[13] = system: MDA-MB-231 breast
[14] = system: RXF 393 renal
[15] = system: SF-268 CNS
[16] = system: SF-539 CNS
[17] = system: UACC-257 melanoma
[18] = system: M14 melanoma
[19] = system: MALME-3M melanoma
[20] = system: SF-295 CNS

Measured: growth

CC(=O)N[C@@H](CCC(N)=O)C(=O)O
inactive: [1] 92.6% | [2] 87.9% | [3] 111% | [4] 102% | [5] 105% | [6] 61.3% | [7] 103% | [8] 88.2% | [9] 82.6% | [10] 124% | [11] 112% | [13] 87.2% | [14] 90% | [15] 108% | [16] 113% | [17] 97.4% | [18] 93.4%
active: [12] 9.01%

COc1ccc2c(c1)CCCC21C(=O)Nc2ccccc21 (stereo not given)
inactive: [1] 101% | [2] 102% | [3] 91.6% | [4] 96.5% | [5] 115% | [6] 99.3% | [7] 83.2% | [8] 95.2% | [9] 99.3% | [10] 108% | [11] 103% | [19] 102% | [13] 99.4% | [14] 110% | [15] 86.6% | [16] 101% | [17] 110% | [18] 109%

CC1(C)C2CCC(O)(C(=O)O)C1C2 (stereo not given)
inactive: [1] 113% | [2] 113% | [3] 95.9% | [4] 113% | [5] 116% | [6] 117% | [7] 117% | [8] 111% | [9] 107% | [10] 127% | [12] 108% | [19] 109% | [13] 98.9% | [14] 136% | [15] 112% | [20] 103% | [16] 103% | [17] 124%

CCCCCCCCCC1=NC(C)(C)CN1C(C)(C)CO
inactive: [1] 89.1% | [2] 105% | [3] 89.4% | [4] 100% | [5] 105% | [6] 91% | [7] 80.9% | [8] 99.6% | [9] 100% | [10] 184% | [19] 106% | [13] 88.1% | [14] 167% | [15] 94% | [20] 122% | [16] 87.3% | [17] 121% | [18] 113%
active: [12] -25.3%

Cc1ccc(O)c(Cc2ccccc2)c1
inactive: [1] 101% | [2] 106% | [3] 112% | [4] 96.2% | [5] 99% | [6] 52.7% | [7] 93.5% | [8] 101% | [9] 107% | [10] 111% | [11] 108% | [19] 143% | [13] 96.7% | [14] 103% | [15] 99.6% | [16] 100% | [17] 93.7% | [18] 101%

COCCCNCC(=O)Nc1c(C)cccc1C
inactive: [1] 110% | [2] 106% | [3] 139% | [4] 107% | [5] 116% | [6] 103% | [7] 112% | [8] 96.7% | [9] 93.8% | [10] 109% | [11] 113% | [12] 120% | [13] 96.6% | [14] 113% | [15] 109% | [16] 95.3% | [17] 106% | [18] 114%

Nc1c(C(=O)c2ccc(Br)cc2)sc2nc3c(cc12)CCCC3
inactive: [1] 97.4% | [2] 92.2% | [3] 101% | [4] 98.6% | [5] 103% | [6] 89.2% | [7] 43.1% | [8] 96.8% | [9] 98.2% | [10] 104% | [11] 92.4% | [19] 82.6% | [13] 91% | [14] 62.5% | [15] 101% | [20] 98.2% | [16] 92% | [17] 91.9% | [18] 82.7%

CCOc1cccc(/C=N/NC(=O)c2ccc(Nc3ccnc(C(F)(F)F)c3)cc2)c1O
active: [2] -16.7% | [4] -9.17% | [5] -3.48% | [7] 2.45% | [9] 3.12% | [10] -9.24% | [20] 8.46% | [16] 0.3% | [18] -20.3%
inactive: [1] 28.2% | [3] 22.3% | [6] 18.2% | [8] 17.8% | [11] 29.8% | [19] 19.9% | [13] 27.4% | [14] 22% | [15] 22.7% | [17] 12.4%

CCCCCCCCCCC(C(O)c1ccccc1)N1CCCCC1 (stereo not given)
active: [4] -75.3% | [5] -74.5% | [6] -14.8% | [10] -76.3% | [12] 3.31% | [13] 9.66% | [14] -22.3% | [17] -1.19%
inactive: [1] 49.6% | [2] 33.6% | [3] 45.8% | [7] 18% | [8] 47.3% | [9] 29% | [11] 64.5% | [15] 68.4% | [16] 27.3%

CN1CCN(c2ccc(N3Cc4ccccc4OC4=C3C(=O)c3c(O)ccc(O)c3C4=O)cn2)CC1
active: [1] -23.2% | [3] 4.57% | [4] 1.99% | [5] -22.4% | [6] -58.7% | [7] -53.3% | [8] -4.29% | [9] -77.4% | [10] -77.1% | [11] -95.9% | [19] -84.2% | [13] -75.1% | [14] -93.6% | [15] -6.04% | [16] -58.3% | [17] -88.9% | [18] -76.8%
inactive: [2] 35.2%

CN=C1C=C/C(=N/N=c2/ccn(O)cc2C)C=C1C
inactive: [1] 90% | [2] 103% | [3] 113% | [4] 97.2% | [5] 111% | [6] 85.7% | [7] 77.9% | [8] 88.8% | [9] 89.3% | [10] 138% | [11] 104% | [12] 115% | [13] 86.4% | [14] 96.8% | [15] 102% | [16] 90.2% | [17] 98.5% | [18] 101%

COc1ccc(/C=C2\CCCC3=C2N=C2SC(C)=NN2C3c2ccc(OC)c(OC)c2)cc1OC (stereo not given)
active: [16] 6.88%
inactive: [1] 35.5% | [2] 31% | [3] 27.9% | [4] 23.1% | [5] 19.1% | [6] 37.2% | [7] 35.8% | [8] 20.1% | [9] 53% | [10] 22.2% | [11] 16.1% | [12] 14.5% | [13] 28.6% | [14] 40.4% | [15] 39% | [20] 25.3% | [17] 51.9% | [18] 19.8%

COc1ccc2nc(NC(=O)/C(=C/c3cc(OC)c(OC)c(OC)c3)c3ccc(OC)c(OC)c3)sc2c1
inactive: [1] 93.2% | [2] 80.2% | [3] 82.5% | [4] 87.8% | [5] 111% | [6] 74.3% | [7] 78.1% | [8] 85.6% | [9] 100% | [10] 104% | [11] 106% | [19] 98% | [13] 68.8% | [14] 107% | [15] 99.9% | [16] 102% | [17] 97.2% | [18] 104%

O=C(Nc1ccccc1Cl)Oc1ccc2ccccc2c1
inactive: [1] 91.3% | [2] 88.2% | [3] 109% | [4] 92.9% | [5] 102% | [6] 101% | [7] 79.6% | [8] 94.9% | [9] 90.9% | [10] 118% | [11] 107% | [12] 85.3% | [13] 88.7% | [14] 99.6% | [15] 101% | [16] 92.5% | [17] 93.5% | [18] 101%

CC1=C(O)C(=O)C(c2c(C)cc(C)c(Br)c2C)=C(O)C1=O
inactive: [1] 40.7% | [2] 83.3% | [3] 71.5% | [4] 69.9% | [5] 35.5% | [6] 83.7% | [7] 66.8% | [8] 44.1% | [9] 56.8% | [10] 75.8% | [11] 78.4% | [12] 48.8% | [13] 93.5% | [14] 28.9% | [20] 52.6% | [16] 65.2% | [17] 86.5% | [18] 70.2%

CC1CN(CCCOC(=O)Nc2ccc(Cl)cc2)CCN1C(C)(C)C (stereo not given)
inactive: [1] 101% | [2] 96.4% | [3] 96.5% | [4] 112% | [5] 106% | [6] 133% | [7] 97.5% | [8] 103% | [9] 99.3% | [10] 102% | [12] 90.8% | [19] 102% | [13] 102% | [14] 126% | [15] 106% | [20] 107% | [16] 125% | [17] 108% | [18] 99.7%

COc1ccc(Nc2ncccc2C(=O)NCc2cn(Cc3cc(OC)cc(OC)c3)nn2)cc1
inactive: [1] 103% | [2] 98.3% | [3] 105% | [4] 81.9% | [5] 98.3% | [6] 93.2% | [7] 79.4% | [8] 89.5% | [9] 95.3% | [10] 114% | [11] 95.2% | [12] 84.3% | [13] 105% | [14] 96.1% | [15] 87.2% | [16] 90.3% | [17] 98.1% | [18] 98.7%
